Results as given in PubChem BioAssay (NCATS).
Inconclusive results are not listed. Entries that show only a call come without a potency. The source made the active and inactive calls. Unless noted, the call rests on the fitted dose curve.

What was measured:
[1] = qHTS assay for small molecule agonists of retinoid X receptor alpha signaling (AID 588544); conditions: HEK293T RXRa-UAS-bla, beta-lactamase reporter, 18 h; 530 nm emission
[2] = molecular target: Retinoic acid receptor RXR-alpha (Homo sapiens) (UniProt P19793); experiment: as above; conditions: HEK293T RXRa-UAS-bla, beta-lactamase reporter, 18 h; series mostly up to 76.7 µM
[3] = molecular target: Thyroid hormone receptor beta (Homo sapiens) (UniProt P10828); experiment: qHTS assay for small molecule agonists of thyroid hormone receptor beta signaling (AID 588545); conditions: TR-UAS-bla GripTite HEK 293, beta-lactamase ratio, agonist mode, 18 h, percent of T3 response, DMSO as zero; series mostly up to 76.7 µM
In short: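 In this cell-based screen, titrated compounds act on HEK 293 cells held in medium with 2% charcoal/dextran FBS, NEAA and pyruvate for 18 hrs at 37 C. Responses are expressed relative to T3 (10 nM) as 100% and basal DMSO as 0%.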

[4] = qHTS assay for small molecule antagonists of retinoid X receptor alpha signaling (AID 588546; active means well fitted inhibition curve with a large enough effect in the signal ratio, with a control signal flat, not every such curve was filed as active; the % refers to the signal ratio;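 further: cells stimulated with 9-cis-retinoic acid as agonist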); conditions: HEK293T RXRa-UAS-bla, beta-lactamase ratio, antagonist mode; measured here: W530 green channel, cytotoxicity proxy
In short: (§1)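 Beta-lactamase reporter inhibition, read as CCF4 fluorescence ratio (ex 405, em 460/530 nm) after 2 h at RT. HEK293T UAS-bla cells, 2500/well, were stimulated with 9-cis-RA at 500 or 100 nM final alongside test compound for 18 h at 37 C.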

[5] = molecular target: Retinoic acid receptor RXR-alpha (Homo sapiens) (UniProt P19793); experiment: as above; conditions: HEK293T RXRa-UAS-bla, beta-lactamase ratio, antagonist mode
In short: as §1

[6] = molecular target: Thyroid hormone receptor beta (Homo sapiens) (UniProt P10828); experiment: qHTS assay for small molecule antagonists of thyroid hormone receptor beta signaling (AID 588547; active means well fitted inhibition curve with a large enough effect in the signal ratio, with a control signal flat, not every such curve was filed as active; the % refers to the signal ratio;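 further: cells stimulated with 0.4 nM T3 agonist during compound exposure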); conditions: TR-UAS-bla HEK293, beta-lactamase ratio, antagonist mode, 18 h
In short: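 TR-UAS-bla GripTite HEK293 cells in 2% charcoal/dextran FBS medium were preincubated 4 h at 37 C, given compound (0.59 nM to 92 uM) plus 0.4 nM T3 (final) for 18 h, then CCF4 for 2 h at RT; Hill fit gave IC50.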

[7] = molecular target: Voltage-gated inwardly rectifying potassium channel KCNH2 (Homo sapiens) (UniProt Q12809); experiment: qHTS Assay for Small Molecule Inhibitors of the Human hERG Channel Activity (AID 588834; active means well fitted curve in the direction sought with a large enough effect; an effect the other way counts as inactive or inconclusive;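 further: top concentration of the series differs between compounds; lower thallium flux fluorescence means stronger hERG block; nearly all actives have a fitted effect of over 50% in size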); conditions: U2OS BacMam hERG, FluxOR thallium flux fluorescence; series mostly up to 92.2 µM
In short: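 Concentration-response qHTS measuring drop in thallium-sensitive dye signal. U2OS cells carrying BacMam hERG; compound exposure ~10 min, then stimulation buffer and 2 min read at 1 sec intervals.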

[8] = qHTS assay for small molecule agonists of the antioxidant response element (ARE) signaling pathway (AID 651741; active means well fitted activation curve with a large enough effect in the signal ratio; the % refers to the signal ratio); conditions: HepG2 ARE-bla reporter, beta-lactamase FRET ratio, 16 h; series mostly up to 96 µM
In short: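 ARE-bla HepG2 cells (beta-lactamase reporter under ARE control) were plated at 2,000 cells/well, preincubated 5 h at 37 C/5% CO2, then treated with DMSO-dissolved compounds for 16 h at 37 C; LiveBLAzer B/G FRET substrate added, fluorescence read after 2 h at room temperature.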

[9] = qHTS assay for small molecule activators of the p53 signaling pathway (AID 651743; active means well fitted activation curve with a large enough effect in the signal ratio, not every such curve was filed as active; the % refers to the signal ratio); conditions: HCT-116 p53RE-bla, beta-lactamase FRET ratio, 16 h; stronger effect = higher value
In short: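 p53RE-bla HCT-116 cells with a stably integrated beta-lactamase reporter under p53 response elements were plated, rested 5 hours at 37 C/5% CO2, then exposed to compounds in DMSO for 16 hours at 37 C. LiveBLAzer B/G FRET substrate was read after 2 hours at room temperature.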

[10] = qHTS assay for small molecule disruptors of the mitochondrial membrane potential - 1 hr assay (AID 651754); conditions: series mostly up to 92.2 µM; further: nearly all actives have a fitted effect of over 35% in size
In short: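 HepG2 cells, attached overnight at 37C, were exposed to compound or DMSO vehicle for 1 hr at 37C, 5% CO2, then stained with Mito-MPS dye for 30 min. Red aggregate versus green monomer fluorescence reports membrane potential.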

[11] = qHTS assay for small molecule disruptors of the mitochondrial membrane potential - 5 hr assay (AID 651755); conditions: JC-1-type ratio dye; series mostly up to 92.2 µM; further: nearly all actives have a fitted effect of over 40% in size
In short: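 HepG2 cells, attached overnight at 37C, were exposed to compound or DMSO for 5 hr at 37C, 5% CO2. Mito-MPS dye was then added for 30 min, and fluorescence read at 490/535 nm (monomers) and 540/590 nm (aggregates).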

[12] = molecular target: Tumor necrosis factor (Homo sapiens) (UniProt P01375); experiment: qHTS assay to identify small molecules that stimulate Tumor Necrosis Factor-alpha (TNF-alpha) secretion (AID 651757; active means well fitted curve in the direction sought with a large enough effect in the signal ratio; the % refers to the signal ratio); conditions: Human cells, HTRF 665/615 ratio; series mostly up to 92.2 µM
In short: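 THP-1 cells were exposed to compounds for 17 hrs at 37 C, after which secreted TNF-alpha was measured by homogeneous HTRF (TR-FRET) using cryptate- and XL665-labeled anti-TNF-alpha antibodies, read after 3 hr at room temperature.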

[13] = qHTS assay to identify small molecules that stimulate interleukin-8 (IL-8) secretion (AID 651758; active means well fitted activation curve with a large enough effect in the signal ratio; the % refers to the signal ratio); conditions: HTRF ratio (665/615); series mostly up to 92.2 µM
In short: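 THP-1, 2000 cells/well; cpd 16 h, 37 C; add cryptate + XL665 anti-IL-8 Abs; RT 1-3 h; TR-FRET read.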

[14] = qHTS assay for environmental chemicals that activate the Aryl hydrocarbon Receptor (AhR) signaling pathway (AID 651777; active means well fitted curve in the direction sought with a large enough effect; an effect the other way counts as inactive or inconclusive; further: nearly all actives have a fitted effect of over 15% in size); conditions: 1A2-DRE human hepatoma cells, luciferase, 24 h; activation: stronger effect = higher value
In short: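 Human hepatoma 1A2-DRE cells, stably carrying a dioxin response element and CYP1A2 promoter driving luciferase, were exposed to compounds for 24 hr at 37 C and 5% CO2. Luciferase signal was then read after 30 min One-Glo at room temperature.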

[15] = molecular target: Peroxisome proliferator-activated receptor alpha (Homo sapiens) (UniProt Q07869); experiment: qHTS assay for small molecule agonists of the peroxisome proliferator-activated receptor alpha (PPARalpha) signaling pathway (AID 651778; active means well fitted curve in the direction sought with a large enough effect; an effect the other way counts as inactive or inconclusive); conditions: PathHunter PPARalpha complementation, chemiluminescence, 6 h; stronger effect = higher value
In short: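 Cells plated at 2,000/well and held overnight at 37 C, 5% CO2, then compound added by pin tool for 6 hr; after PathHunter detection reagent and 60 min at room temperature, chemiluminescence from enzyme complementation was read.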

[16] = qHTS assay for small molecule agonists of the antioxidant response element (ARE) signaling pathway measured by Nrf2-dependant transcriptional activity (AID 720636; active means well fitted curve in the direction sought with a large enough effect in the repeat runs; an effect the other way counts as inactive or inconclusive); conditions: ARE-luc HepG2, Nrf2 luciferase reporter, 16 h; series mostly up to 92.4 µM
In short: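 ARE-luc HepG2 cells carrying an Nrf2-responsive luciferase reporter were plated in medium with 1% dialyzed FBS, left 6 hr at 37 C to attach, then exposed to compound for 16 hr. Luciferase luminescence was read after ONE-Glo addition.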

[17] = qHTS assay for small molecule antagonists of the retinoid-related orphan receptor gamma (ROR-gamma) signaling pathway - cell viability counter screen (AID 720652; active means well fitted curve in the direction sought with a large enough effect in the repeat runs; an effect the other way counts as inactive or inconclusive;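 further: compound exposure lasted 16 hr before ATP read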); conditions: RORgamma reporter cell line viability counter screen; series mostly up to 92.2 µM
In short: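 Counter screen in CHO cells carrying TET-inducible ROR-gamma and an ROR response element-luciferase reporter; cells plated 5 hr, compound pinned, doxycycline added, then 16 hr at 37 C. Viability read as intracellular ATP by CellTiter-Glo luminescence.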

[18] = qHTS assay for small molecule activators of the nuclear factor-kappa B (NF-kB) signaling pathway (AID 651749; active means well fitted activation curve with a large enough effect in the signal ratio; the % refers to the signal ratio); conditions: NF-kB-bla ME-180 cells, beta-lactamase FRET ratio, 16 h; stronger effect = higher value
In short: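 ME-180 cells stably carrying a beta-lactamase reporter under an NF-kB response element were exposed to compound or DMSO vehicle for 16 hr at 37C, 5% CO2. Pathway activation was read by FRET, since reporter expression disrupts FRET.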

[19] = molecular target: Nuclear receptor ROR-gamma (Homo sapiens) (UniProt P51449); experiment: qHTS assay for small molecule antagonists of the retinoid-related orphan receptor gamma (ROR-gamma) signaling pathway (AID 651802; active means well fitted curve in the direction sought with a large enough effect; an effect the other way counts as inactive or inconclusive; further: nearly all actives have a fitted effect of over 60% in size; further: potency means the concentration at half of the fitted maximal effect); conditions: ROR-gamma antagonist cell reporter assay; series mostly up to 92.2 µM
In short: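 CHO cells carrying TET-inducible ROR-gamma and an ROR response element–luciferase reporter were exposed to compound, then induced with doxycycline. After 16hr at 37C, luminescence was read; lower signal indicates antagonism.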

[20] = qHTS assay for small molecule agonists of the antioxidant response element (ARE) signaling pathway measured by Nrf2-dependant transcriptional activity - cell viability counter screen (AID 720653; active means well fitted curve in the direction sought with a large enough effect in the repeat runs; an effect the other way counts as inactive or inconclusive); conditions: ARE-bla HepG2 viability, CellTiter-Glo ATP luminescence, 16 h; stronger effect = lower value
In short: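 ARE-bla HepG2 cells (2,000/well) rested 5 hrs at 37C/5% CO2, then exposed to compounds in DMSO for 16 hrs. Viability was read in the same wells as intracellular ATP by luminescence, 30 min at room temperature after reagent addition.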

Sequence of Tumor necrosis factor (Homo sapiens) (P01375 whole entry, looked up): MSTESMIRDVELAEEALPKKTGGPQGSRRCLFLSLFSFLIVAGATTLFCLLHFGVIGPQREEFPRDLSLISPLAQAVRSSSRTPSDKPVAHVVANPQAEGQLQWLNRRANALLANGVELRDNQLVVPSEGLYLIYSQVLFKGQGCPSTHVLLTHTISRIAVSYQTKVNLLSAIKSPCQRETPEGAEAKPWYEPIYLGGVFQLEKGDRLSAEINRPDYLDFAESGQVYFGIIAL
Sequence of Peroxisome proliferator-activated receptor alpha (Homo sapiens) (Q07869 whole entry, looked up): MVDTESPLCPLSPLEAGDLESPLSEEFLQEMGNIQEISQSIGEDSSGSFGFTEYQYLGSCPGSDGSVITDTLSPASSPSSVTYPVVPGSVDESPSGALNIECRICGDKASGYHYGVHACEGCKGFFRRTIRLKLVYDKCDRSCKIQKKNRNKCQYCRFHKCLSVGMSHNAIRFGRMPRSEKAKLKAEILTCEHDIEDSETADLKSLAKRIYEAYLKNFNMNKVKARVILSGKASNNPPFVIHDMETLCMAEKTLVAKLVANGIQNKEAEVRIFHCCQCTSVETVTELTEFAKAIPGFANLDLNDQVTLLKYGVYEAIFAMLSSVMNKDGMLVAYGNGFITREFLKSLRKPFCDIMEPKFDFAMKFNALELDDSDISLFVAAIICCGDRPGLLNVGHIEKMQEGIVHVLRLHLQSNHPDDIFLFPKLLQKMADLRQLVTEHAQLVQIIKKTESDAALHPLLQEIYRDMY
Sequence of Thyroid hormone receptor beta (Homo sapiens) (P10828 whole entry, looked up): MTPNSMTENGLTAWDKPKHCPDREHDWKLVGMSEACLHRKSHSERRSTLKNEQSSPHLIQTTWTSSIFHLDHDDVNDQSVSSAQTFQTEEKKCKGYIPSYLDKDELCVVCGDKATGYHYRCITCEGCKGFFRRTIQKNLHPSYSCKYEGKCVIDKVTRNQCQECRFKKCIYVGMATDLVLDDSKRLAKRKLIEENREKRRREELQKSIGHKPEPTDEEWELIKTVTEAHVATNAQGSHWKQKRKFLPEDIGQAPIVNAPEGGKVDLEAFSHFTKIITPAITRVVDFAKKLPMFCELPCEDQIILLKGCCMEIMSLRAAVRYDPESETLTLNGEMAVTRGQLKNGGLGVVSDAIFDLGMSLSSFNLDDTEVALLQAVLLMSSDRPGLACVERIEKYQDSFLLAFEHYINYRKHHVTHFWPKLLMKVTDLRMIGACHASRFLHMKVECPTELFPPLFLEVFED
Sequence of Voltage-gated inwardly rectifying potassium channel KCNH2 (Homo sapiens) (Q12809 whole entry, looked up): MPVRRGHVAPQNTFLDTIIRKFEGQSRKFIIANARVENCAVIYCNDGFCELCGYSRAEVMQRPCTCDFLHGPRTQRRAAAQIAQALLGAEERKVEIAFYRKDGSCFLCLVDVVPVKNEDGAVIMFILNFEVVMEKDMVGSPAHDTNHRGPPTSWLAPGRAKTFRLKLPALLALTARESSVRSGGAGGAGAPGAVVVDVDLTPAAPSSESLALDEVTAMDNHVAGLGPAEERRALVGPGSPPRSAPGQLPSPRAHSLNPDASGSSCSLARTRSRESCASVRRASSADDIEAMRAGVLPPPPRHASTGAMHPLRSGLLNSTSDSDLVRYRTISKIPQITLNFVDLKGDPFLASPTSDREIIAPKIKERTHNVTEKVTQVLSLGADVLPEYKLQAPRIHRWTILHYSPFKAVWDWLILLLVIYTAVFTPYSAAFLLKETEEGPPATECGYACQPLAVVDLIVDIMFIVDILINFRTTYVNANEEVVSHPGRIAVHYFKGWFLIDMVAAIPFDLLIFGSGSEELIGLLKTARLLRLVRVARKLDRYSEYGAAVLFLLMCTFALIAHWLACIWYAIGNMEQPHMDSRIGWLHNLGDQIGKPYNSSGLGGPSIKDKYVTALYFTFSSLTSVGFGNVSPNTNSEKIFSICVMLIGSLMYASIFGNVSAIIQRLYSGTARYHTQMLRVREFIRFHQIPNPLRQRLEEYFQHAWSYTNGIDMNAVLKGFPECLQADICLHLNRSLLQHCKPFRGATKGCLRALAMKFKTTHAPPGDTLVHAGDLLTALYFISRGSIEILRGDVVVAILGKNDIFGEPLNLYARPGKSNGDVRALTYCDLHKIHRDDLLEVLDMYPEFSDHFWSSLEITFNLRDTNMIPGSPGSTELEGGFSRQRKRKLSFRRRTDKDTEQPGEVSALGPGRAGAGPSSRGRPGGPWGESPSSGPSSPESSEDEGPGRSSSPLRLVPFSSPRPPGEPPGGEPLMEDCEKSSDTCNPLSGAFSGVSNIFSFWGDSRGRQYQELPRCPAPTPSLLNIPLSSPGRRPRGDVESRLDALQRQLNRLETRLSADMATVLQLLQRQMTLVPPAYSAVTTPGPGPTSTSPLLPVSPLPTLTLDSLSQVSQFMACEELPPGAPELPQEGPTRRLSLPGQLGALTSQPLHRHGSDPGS
Sequence of Nuclear receptor ROR-gamma (Homo sapiens) (P51449 whole entry, looked up): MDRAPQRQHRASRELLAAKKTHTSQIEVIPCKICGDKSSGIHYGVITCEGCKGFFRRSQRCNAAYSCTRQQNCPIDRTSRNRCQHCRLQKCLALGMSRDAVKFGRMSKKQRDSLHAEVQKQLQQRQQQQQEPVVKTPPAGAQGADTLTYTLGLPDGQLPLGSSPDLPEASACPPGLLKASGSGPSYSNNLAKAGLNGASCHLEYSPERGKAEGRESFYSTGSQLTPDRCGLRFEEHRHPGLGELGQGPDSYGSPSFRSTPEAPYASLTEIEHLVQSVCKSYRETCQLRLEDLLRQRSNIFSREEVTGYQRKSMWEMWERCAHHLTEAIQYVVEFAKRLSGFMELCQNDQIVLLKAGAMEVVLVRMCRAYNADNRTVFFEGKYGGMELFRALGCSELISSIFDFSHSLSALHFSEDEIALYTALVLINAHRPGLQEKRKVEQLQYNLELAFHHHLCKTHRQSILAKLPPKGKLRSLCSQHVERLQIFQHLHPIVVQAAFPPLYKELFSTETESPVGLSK
Sequence of Retinoic acid receptor RXR-alpha (Homo sapiens) (P19793 whole entry, looked up): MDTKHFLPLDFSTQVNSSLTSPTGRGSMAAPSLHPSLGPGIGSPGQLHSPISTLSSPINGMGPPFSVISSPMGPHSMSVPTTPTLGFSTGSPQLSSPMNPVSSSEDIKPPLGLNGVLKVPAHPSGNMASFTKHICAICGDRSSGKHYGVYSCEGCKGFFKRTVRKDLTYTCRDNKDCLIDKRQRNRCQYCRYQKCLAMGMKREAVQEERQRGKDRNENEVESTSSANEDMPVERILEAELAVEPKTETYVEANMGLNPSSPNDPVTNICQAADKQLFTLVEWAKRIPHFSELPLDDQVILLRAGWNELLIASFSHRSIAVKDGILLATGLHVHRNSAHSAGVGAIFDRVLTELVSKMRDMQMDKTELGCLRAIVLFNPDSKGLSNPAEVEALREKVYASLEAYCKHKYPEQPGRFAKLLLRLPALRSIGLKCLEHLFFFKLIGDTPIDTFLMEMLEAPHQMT

Structure (SMILES)	max response [1]	outcome [2]	outcome [3]	max response [4]	max response [5]	activity change % (negative = inhibition) [6]	Potency [7]	Potency [8]	activation [9]	Potency [10]	Potency [11]	Potency [12]	Potency [13]	activation [14]	max response [15]	outcome [16]	Potency [17]	activation [18]	Potency [19]	max response [20]
Cc1cc(C(=O)O)ccc1[N+](=O)[O-]	-3.52%	inactive	inactive	-3.81%	36.9% (inactive)	7.48% (inactive)	inactive	inactive	-0.415% (inactive)	inactive	inactive	inactive	inactive	1.35% (inactive)	-0.276% (inactive)	inactive	inactive	–	–	–
C[C@@H]1O[C@@H](O[C@@H]2[C@@H](O)[C@H](OCCc3ccc(O)c(O)c3)O[C@H](CO[C@@H]3O[C@H](CO)[C@@H](O)[C@H](O)[C@H]3O)[C@H]2OC(=O)/C=C/c2ccc(O)c(O)c2)[C@H](O)[C@H](O)[C@H]1O	0.999%	inactive	inactive	-0.609%	-6.94% (inactive)	4.68% (inactive)	inactive	inactive	-0.671% (inactive)	inactive	inactive	–	–	–	–	inactive	–	-0.414% (inactive)	inactive	-6.98% (inactive)
Cc1ccc(C(C)(C)C)cc1	-4.76%	inactive	inactive	-11.6%	4.12% (inactive)	14% (inactive)	inactive	inactive	-7.08% (inactive)	inactive	inactive	inactive	inactive	-0.334% (inactive)	–	inactive	inactive	–	inactive	–
O=C(O)CNC(=O)c1ccc([N+](=O)[O-])cc1	0.246%	inactive	inactive	-9.96%	23.2% (inactive)	4.89% (inactive)	inactive	inactive	-1.97% (inactive)	–	inactive	inactive	–	0.908% (inactive)	–	inactive	inactive	0.89% (inactive)	–	1.63% (inactive)
O=Cc1c(Cl)cccc1Cl	3.02%	inactive	inactive	-5.87%	-1.18% (inactive)	-16.1% (inactive)	inactive	inactive	-2.41% (inactive)	–	–	inactive	–	1.15% (inactive)	25.1% (inactive)	inactive	inactive	-0.578% (inactive)	16.8 µM (active)	11.9% (inactive)
CCCCCCCCC/C=C/CC1CC(=O)OC1=O (stereo unspecified)	-0.831%	inactive	inactive	1.93%	19.9% (inactive)	2.72% (inactive)	inactive	–	3.69% (inactive)	inactive	inactive	inactive	inactive	–	0.153% (inactive)	inactive	inactive	-0.282% (inactive)	–	-4.85% (inactive)
NC(N)=S	-8.98%	inactive	inactive	10%	4.07% (inactive)	-6.09% (inactive)	inactive	inactive	-1.07% (inactive)	inactive	inactive	inactive	–	0.321% (inactive)	-4.91% (inactive)	inactive	inactive	–	–	-0.0983% (inactive)
